From PubChem BioAssay AID624173 (National Center for Advancing Translational Sciences (NCATS), 2012) come the findings set out here.

Hit rate of the full screen: of about 410,000 compounds, about 490 (0.12%) were called active. Entries that show only a call come without a potency. Another 1% or so got no clear call; they are omitted. Calls follow the shape of the dose curve; as a rule, active = well fitted inhibition curve with a large enough effect; inconclusive = small, poorly fitted or top-dose-only effect; inactive = flat fitted curve, though single readings scatter. For the sample, actives were picked, then their nearest neighbours and some compounds at random.
Potency is read from the fitted curve at half-maximal effect.

The assay has as its target pyruvate kinase (Trypanosoma brucei) (UniProt Q57TT1). The assay can be described thus: qHTS of Trypanosoma Brucei Inhibitors. Also: nearly all actives have a fitted effect of over 50% in size. The following applies: TbPYK enzyme, Kinase-Glo Plus ATP luminescence, 45 min; series mostly up to 76.8 µM. From the text: Members of the Trypanosomatidae family of parasitic protozoans cause a spectrum of diseases throughout the tropical and subtropical world. Sleeping sickness, caused by two subspecies of Trypanosoma brucei, is endemic to areas of sub-Saharan Africa, while Chagas' disease, a manifestation of Trypanosoma cruzi infection, is prevalent throughout Central and South America. In addition, many species of Leishmania are responsible for a range of cutaneous and visceral diseases, causing ulcers, destructive lesions and kalaazar, a lethal infection of the viscera. These diseases cause severe public health and economic burdens on populations that are often already caught in a tragic cycle of poverty, poor nutrition and disease. Collectively, parasites of the trypanosomatid family infect 30 million people worldwide (~500 million live in endemic areas), and account for ~130K deaths annually. Existing treatments have developed little in the past 50 years, and suffer from toxicity, poor efficacy and resistance; the goal of this project is to develop lead drugs that will be suitable for entry into pre-clinical trials.
Glycolysis in axenically cultured T. cruzi, representing the intracellular pathogenic stage, is also essential for these parasites. {Engel, 1987} This project aims to discover and optimize selective inhibitors of the glycolytic enzyme pyruvate kinase (PYK) from Trypanosoma brucei, the parasite that causes sleeping sickness. […] Trypanosomatid PYKs show significant differences from their human counterparts including only 47-50% sequence identity and different allosteric and activation properties.{Callens, 1992} To this end, a qHTS was done against the MLSMR to discover inhibitors.
NIH Molecular Libraries Probe Production Network [MLPCN]
NIH Chemical Genomics Center [NCGC]
PI Name: Malcolm Walkinshaw, University of Edinburgh
2 uL of TbPYK/substrate buffer (columns 1-3, 5-48) are dispensed into Greiner white solid bottom 1536-well assay plates; column 4 receives only TEA buffer as 0x TbPYK controls. Compounds are then transferred via Kalypsys pin tool equipped with 1536-pin array (10 nL slotted pins, V&P Scientific, San Diego, CA). Following addition of compound, 2 uL of ADP (130 uM final concentration, all columns) is added to initiate the reaction. The plates are then incubated at room temperature for 45 minutes. Kinase-Glo Plus reagent is added (3 uL) and plates incubated for 10 minutes, before being transferred to a ViewLux high-throughput CCD imager (PerkinElmer) wherein single end-point measurements of luminescence are acquired using a clear filter. All reagents are diluted in an assay buffer consisting of 50 mM TEA (pH 7.2), 100 mM KCl, 10 mM MgCl2, 0.05% BSA and 0.01% Tween-20.
All screening operations will be performed on a fully integrated robotic system (Kalypsys, San Diego, CA) containing one RX-130 and two RX-90 anthropomorphic robotic arms (Staeubli, Duncan, SC). Library plates will be screened starting from the lowest and proceeding to the highest concentration. Vehicle-only plates, with DMSO being pin-transferred to columns 5-48, will be inserted uniformly at the beginning and the end of each library in order to monitor and record any shifts in the background, which can be affected by reagent dispensers or loss in enzyme activity over time. Screening data will be corrected, normalized, and concentration-effect relationships will be derived by using publicly-available curve fitting algorithms developed in-house (http://ncgc.nih.gov/pub/openhts).
For orientation: In qHTS, concentration-response curves come from the screen itself.
In the case of `O=C(Nc1cccc(C(F)(F)F)c1)c1cc(Br)cc(Br)c1O`, the Potency entry was “inactive”.

Consider `CC(C)NC(=O)N1CC[C@@]2(CCCN(C(=O)c3cccn3C)C2)C1`, for which the Potency entry was “inactive”.

Regarding `CC1(C)OC2CC(=O)OC[C@@]23C1CC(=O)[C@]1(C)C3CC[C@@]2(C)C(c3ccoc3)OC(=O)C3O[C@@]321` (stereo partly specified), the Potency result is “inactive”.

For `C=CCN1CCC23c4c5ccc(O)c4O[C@H]2C(=O)CC[C@@]3(O)C1C5` (stereo partly specified), the Potency result is “inactive”.

Regarding `O=C(O)[C@@H](S)[C@H](S)C(=O)O`, the Potency entry is “inactive”.

As to `CS(=O)(=O)N1CCC[C@@]2(CCN(c3ccncc3)C2)C1`, the Potency result was “inactive”.

As for `COCC(=O)N1CCC2(CCCN(c3ccccc3)C2)CC1`, the Potency result is “inactive”.

With `CCC(C)[C@@H](N)C(=O)O` (stereo partly specified), the Potency result is “inactive”.

With `CCOC(=O)Cc1cccc(-c2cc(CCCCCCc3ccc(O[C@H]4O[C@H](COC(C)=O)[C@@H](OC(C)=O)[C@H](OC(C)=O)[C@@H]4OC(C)=O)c(-c4cccc(CC(=O)OCC)c4)c3)ccc2O[C@H]2O[C@H](COC(C)=O)[C@@H](OC(C)=O)[C@H](OC(C)=O)[C@@H]2OC(C)=O)c1`, the Potency entry is “inactive”.

As for `O=c1c(-c2cccs2)nc2cnc(Oc3ccccc3)nc2n1-c1ccccc1`, the Potency result was “inactive”.

Regarding `CC[C@]1([C@H]2O[C@@H]([C@@H]3O[C@](O)(CO)[C@@H](C)C[C@H]3C)C[C@H]2C)CC[C@@H]([C@]2(C)CC[C@@]3(C[C@@H](O)[C@@H](C)[C@@H]([C@H](C)[C@H](OC)[C@H](C)C(=O)O)O3)O2)O1`, the Potency entry is “inactive”.

In the case of `COc1ccc(-n2c(-c3ccc(Cl)cc3)n[nH]c2=S)c(OC)c1`, the Potency was 5.62 µM (active).

In the case of `COc1cc2c(cc1OC)CC(=O)N(CCCN(C)C[C@H]1Cc3cc(OC)c(OC)cc31)CC2`, the Potency entry was “inactive”.

Turning to `Cc1c(O)cc2c(c1C)O[C@](C)(CCC[C@H](C)CCC[C@H](C)CCCC(C)C)CC2`, the Potency result is “inactive”.

Consider `O=C1C(c2[nH]c3ccccc3c2O)=Nc2ccccc21`, for which the Potency entry was “inactive”.

With `CC(C)(O)c1ccccc1CC[C@H](SCC1(CC(=O)O)CC1)c1cccc(/C=C/c2ccc3ccc(Cl)cc3n2)c1`, the Potency entry is “inactive”.

In the case of `S=c1[nH]nc(-c2ccc(Cl)cc2)n1CC1CCCO1` (stereo unspecified), the Potency is 10 µM (active).

Take `CC(=O)N1CCC2(CCCN(Cc3ccccc3)C2)CC1`: the Potency entry is “inactive”.

Regarding `CC(C)Cn1c(=O)c2ccccc2n2c(-c3cccc(Cl)c3)nnc12`, the Potency result is “inactive”.

On to `CC1(C)OC2CO[C@]3(COS(N)(=O)=O)OC(C)(C)OC3C2O1` (stereo partly specified), for which the Potency entry was “inactive”.

As for `Cc1ccc(Cc2c(-c3ccco3)nc3ccc(Cl)cn23)cc1`, the Potency is 22.4 µM (active).

Take `CS(=O)(=O)N1CCC2(CC1)CN(Cc1ccccc1)C2`: the Potency result is “inactive”.

As for `N#Cc1cccc(-c2nc3cnc(N4CCNCC4)nc3n(C3CC3)c2=O)c1`, the Potency entry was “inactive”.

In the case of `Clc1ccc(-c2nc3sccn3c2C=NOCc2ccc(Cl)c(Cl)c2)cc1`, the Potency result was “inactive”.

For the compound `O=c1c(-c2cc(F)cc(F)c2)nc2cnc(Oc3ccccc3)nc2n1C[C@H]1CCCO1`, the Potency entry was “inactive”.

For `O=C(c1csnn1)N1CCC2(CCN(Cc3nccs3)CC2)CC1`, the Potency result was “inactive”.

Consider `CC(C)NC(=O)N1CCCC2(CCN(C(=O)c3cccn3C)CC2)C1`, for which the Potency result was “inactive”.

Consider `COc1ncc2nc(-c3ccc(Cl)cc3)c(=O)n(-c3ccccc3)c2n1`, for which the Potency result was “inactive”.

With `O=C(c1ccco1)N1CCC[C@@]2(CCN(Cc3nccs3)C2)C1`, the Potency entry is “inactive”.

As for `c1ccc2sc(SNC3CCCCC3)nc2c1`, the Potency result is “inactive”.

Take `CCC(C)C1OC2(C=CC1C)CC1CC(C/C=C(/C)C(OC3CC(OC)C(OC4CC(OC)C(NC(C)=O)C(C)O4)C(C)O3)C(C)/C=C\C=C3\COC4C(O)C(C)=CC(C(=O)O1)C34O)O2` (stereo unspecified): the Potency entry was “inactive”.

As for `COCCn1c(=O)c(CCc2ccccc2)nc2cnc(N3CCNCC3)nc21`, the Potency entry was “inactive”.

With `CCC(C)C(N)C1=NC(C(=O)NC(CC(C)C)C(=O)NC(CCC(=O)O)C(=O)NC(C(=O)NCCCCC2NC(=O)C(CC(N)=O)NC(=O)C(CC(=O)O)NC(=O)C(Cc3cnc[nH]3)NC(=O)C(Cc3ccccc3)NC(=O)C(C(C)CC)NC(=O)C(CCCN)NC2=O)C(C)CC)CS1` (stereo unspecified), the Potency entry was “inactive”.

As to `CC1(C)O[C@@H]2C[C@@H]3[C@H]4C[C@@H](F)C5=CC(=O)C=C[C@]5(C)[C@@]4(F)[C@@H](O)C[C@]3(C)[C@]2(C(=O)CO)O1`, the Potency entry is “inactive”.

For `COc1ccc(C(=O)N2CCC3(CCCN(C(c4ccccc4)c4ccccc4)C3)CC2)cc1`, the Potency result was “inactive”.

On to `COc1ccc(NC(=O)N2CC3(CCN(C(C)=O)CC3)C2)cc1`, for which the Potency result is “inactive”.

Turning to `O=C(c1cc(C(F)(F)F)cc(C(F)(F)F)c1)N1CCC2(CCCN(Cc3ccncc3)C2)CC1`, the Potency result is “inactive”.

Turning to `O=S(O)CNc1ccc(S(=O)(=O)c2ccc(NCS(=O)O)cc2)cc1`, the Potency entry is “inactive”.

Take `C/C=C1\C2C=C(C)CC1(N)c1ccc(=O)[nH]c1C2` (stereo unspecified): the Potency entry is “inactive”.

Regarding `CC(C)NC(=O)N1CC[C@@]2(CCCN(C(=O)c3cccc(F)c3)C2)C1`, the Potency result was “inactive”.

Consider `CS(=O)(=O)N1CCC2(CCN(c3ccncc3)CC2)CC1`, for which the Potency result was “inactive”.

Regarding `C[C@]12CC[C@@H]3c4ccc(O)cc4C[C@@H](CCCCCCCCCS(=O)CCCC(F)(F)C(F)(F)F)C3[C@@H]1CC[C@@H]2O` (stereo partly specified), the Potency entry is “inactive”.

Take `O=C(c1ccncc1)N1CCC2(CCN(Cc3cc(C(F)(F)F)cc(C(F)(F)F)c3)CC2)CC1`: the Potency result is “inactive”.

In the case of `CC1N=C(N)OC1c1ccccc1` (stereo unspecified), the Potency result was “inactive”.

As for `Cn1cccc1C(=O)N1CCC[C@@]2(CCN(Cc3nccs3)C2)C1`, the Potency result was “inactive”.

For `CO/N=C(\C(=O)N[C@@H]1C(=O)N2C(C(=O)O)=C(Cn3nnc(C)n3)CS[C@H]12)c1csc(N)n1`, the Potency entry was “inactive”.
